# Laboratory results from PubChem BioAssay (NCATS).
# A number with no mark means an inactive call. Records with an inconclusive call do not appear. Where a call stands in place of a potency, no number is given. Active and inactive are the calls of the source. Unless noted, calls come from the whole dose curve; as a rule, active = well fitted curve in the direction sought with a large enough effect; inconclusive = small, poorly fitted or top-dose-only effect, or another doubt; inactive = no such curve, though single readings can be large; an effect the other way counts as inactive or inconclusive.
# Assays:
# [1] = molecular target: Mitogen-activated protein kinase 10 (Mus musculus) (UniProt Q61831); assay: JNK3 AlphaScreen Assay (AID 530; active = well fitted curve in either direction with a large enough effect, not every such curve was filed as active;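 note: kinase came from lysate of stimulated human HepG2 cells; signal reports phosphorylation of biotinylated GST-cJun 1-79 at Ser73 with 10 µM ATP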)
# Method in brief: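 HepG2 lysate (IL-1b/TNFa pre-activated) + biotin-GST-cJun 1-79 + anti-pSer73 cJun; cpd titration, 15 min RT; ATP 10 uM start; Tris pH 7.6, MgCl2, DTT, vanadate; beads in EDTA buffer; AlphaScreen.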
# [2] = Cell Viability - HUV-EC-C (AID 542); note: nearly all actives have a fitted effect of over 35% in size
# Method in brief: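 Luminescent ATP read-out (CellTiter-Glo, 20 min room temperature) after 40 hr compound treatment of HUV-EC-C cells at 37 °C. Concentration-response data fitted with the standard Hill equation to give AC50; tamoxifen and doxorubicin served as positive controls.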
# [3] = Cell Viability - Renal Proximal Tubule (AID 545); note: nearly all actives have a fitted effect of over 40% in size
# Method in brief: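 In this qHTS format, normal rat kidney-derived proximal tubule cells in complete culture medium receive compound titrations, then sit 40 hours at 37 °C before luciferase-based ATP quantitation; potency is reported as AC50 from concentration-response curves.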
# [4] = Cellular Toxicity (caspase-3) HepG2 (AID 654);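 note: cells exposed to compound for 16 hours before reading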
# Method in brief: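 Luminescent Caspase-Glo 3/7 readout after 16 hr compound exposure of human hepatocellular carcinoma HepG2 cells at 37 °C; qHTS concentration-response, normalized DMSO = 0%, 100 uM tamoxifen = 100%; AC50 by standard Hill equation.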
# [5] = Cellular Toxicity (caspase-3) Jurkat (AID 655); settings: Jurkat caspase-3 activation, luminescence; caspase-3 activation: at 92.2 µM (top of the series), DMSO = 0%, tamoxifen = 100%;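 note: cells exposed to compound for 16 h at 37 °C before reading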
# Method in brief: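 qHTS in human Jurkat T-cell leukemia line: 16 hr compound treatment at 37 °C, caspase-3/7 activity measured by Caspase-Glo luminescence. AC50 derived from Hill equation.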
# [6] = Cellular Toxicity (caspase-3) NIH 3T3 (AID 666)
# Method in brief: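 NIH 3T3, 1000 cells/well, 5 hr settle then 16 hr compound at 37°C; Caspase-Glo 3/7, 20 min RT, luminescence. DMSO = basal, 100 uM tamoxifen = 100%. Hill-equation AC50, qHTS.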
# [7] = Cellular Toxicity (caspase-3) Renal Proximal Tubule (AID 667);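 note: cells exposed to compound for 16 hours at 37 °C before detection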
# Method in brief: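 Caspase-Glo 3/7 read-out, rat primary kidney proximal tubule cells. Compound exposure 16 h, 37 °C; detection after 1 h at RT. Activity scaled to DMSO and 10 uM staurosporine.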
# [8] = MultiTox-Fluor Cytotoxicity Assay - LYMP1-001 - Dead Cells (AID 946)
# Method in brief: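 AC50 from Hill fit of concentration-response; data normalized to DMSO (basal) and 15 uM tetraoctylammonium bromide (100%). LYMP1-001 lymphoblastoid cells, 2500/well, 16 hr compound at 37 C; dead-cell protease fluorescence, Ex/Em 485/520.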
# [9] = MultiTox-Fluor Cytotoxicity Assay - LYMP1-001 - Live Cells (AID 947)
# [10] = MultiTox-Fluor Cytotoxicity Assay - LYMP1-002 - Live Cells (AID 955);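 note: cells exposed to compound for 16 hours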
# Method in brief: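 LYMP1-002 lymphoblastoid cells; 2500 cells/well; 16 hr compound exposure, 37 C; MultiTox-Fluor reagent 60 min RT; live-cell fluorescence Ex/Em=405/510; qHTS concentration-response, Hill-equation AC50; tetraoctylammonium bromide positive control.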
# [11] = Cell Viability - LYMP2-009 (AID 968); note: nearly all actives have a fitted effect of over 55% in size; note: potency is the fitted concentration of half-maximal effect
# [12] = Cell Viability - LYMP2-011 (AID 969);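 note: cells exposed to compound for 24 hours; nearly all actives have a fitted effect of over 60% in size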
# Method in brief: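 Luminescent ATP read-out (CellTiter-Glo, 30 min RT) after 24 hr compound exposure at 37 C in human lymphoblastoid cells, 2500 cells/well. Decreasing ATP indicates cytotoxicity; AC50 from standard Hill fit.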
# [13] = Cell Viability - LYMP2-019 (AID 973); note: nearly all actives have a fitted effect of over 55% in size
# Method in brief: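 qHTS, 1536-well; 2500 cells/well; 5 hr pre-incubation, 24 hr compound exposure, 37 C; CellTiter-Glo added, 30 min RT; luminescence read; AC50 via standard Hill equation.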
# [14] = Cell Viability - LYMP2-023 (AID 975);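 note: cellular ATP measured by luciferase luminescence as viability proxy; cells exposed to compound for 24 hours at 37 °C; nearly all actives have a fitted effect of over 55% in size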
# Method in brief: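 CellTiter-Glo luminescence after 30 min at room temperature; decrease in intracellular ATP reflects toxicity. Cells: human lymphoblastoid line, 2500/well, 24 hr compound exposure at 37 C. AC50 fitted to standard Hill equation from concentration-response.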
# [15] = Cell Viability - LYMP2-026 (AID 989); note: nearly all actives have a fitted effect of over 50% in size
# Method in brief: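 qHTS cytotoxicity: 2500 cells/well, 5 hr 37 C, compound 24 hr 37 C, CellTiter-Glo 30 min RT, luminescence. Tetraoctylammonium bromide positive control. AC50 via standard Hill fit.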
# [16] = Cell Viability - LYMP1-002 - Assay at 24 hr (AID 993)
# Method in brief: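 CellTiter-Glo luminescence (intracellular ATP) after 24 h compound exposure, 37 C, in LYMP1-002 human lymphoblastoid cells; decreased ATP taken as cytotoxicity. AC50 from standard Hill fit of concentration-response curves.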
# [17] = molecular target: Peroxisome proliferator-activated receptor gamma (Homo sapiens) (UniProt P37231); assay: qHTS assay for small molecule agonists of peroxisome proliferator-activated receptor gamma signaling (AID 588536; active = well fitted curve in the direction sought with a large enough effect in the signal ratio, with a control signal flat, not every such curve was filed as active; the % refers to the signal ratio)
# Method in brief: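 Compound treatment: 16 h, 37 C, HEK293 GeneBLAzer cells. Detection: CCF4, 2 h RT. Values: Hill-fit EC50, efficacy as % of 2 uM rosiglitazone.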
# [18] = molecular target: Vitamin D3 receptor (Homo sapiens) (UniProt P11473); assay: qHTS assay for small molecule agonists of vitamin D receptor signaling (AID 588543; calls by dose curve)
# Method in brief: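 Measured: β-lactamase reporter activity (CCF4, 405 nm excitation, 460/530 nm emission) in HEK293T VDR-UAS-bla cells after 16 h compound exposure at 37 °C. Normalization against 50 nM 1α,25-dihydroxyvitamin D3 and DMSO; Hill-fit EC50.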
# [19] = qHTS assay for small molecule disruptors of the mitochondrial membrane potential - 5 hr assay (AID 651755; calls by dose curve; note: nearly all actives have a fitted effect of over 40% in size)
# Method in brief: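 Read-out: ratiometric Mito-MPS fluorescence, green monomer (ex 490/em 535) vs red mitochondrial aggregate (ex 540/em 590). HepG2 cells treated 5 hr at 37C before 30 min dye loading.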
# [20] = Cell Viability - LYMP2-002 (AID 977)
# Method in brief: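 Human lymphoblastoid cells, 2500/well, complete medium; 5 h 37 C settle; compound 24 h 37 C; CellTiter-Glo, 30 min RT; luminescence. Decrease in ATP = cytotoxicity; AC50 via Hill equation.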
# Chain of Peroxisome proliferator-activated receptor gamma (Homo sapiens) (P37231 whole entry, looked up): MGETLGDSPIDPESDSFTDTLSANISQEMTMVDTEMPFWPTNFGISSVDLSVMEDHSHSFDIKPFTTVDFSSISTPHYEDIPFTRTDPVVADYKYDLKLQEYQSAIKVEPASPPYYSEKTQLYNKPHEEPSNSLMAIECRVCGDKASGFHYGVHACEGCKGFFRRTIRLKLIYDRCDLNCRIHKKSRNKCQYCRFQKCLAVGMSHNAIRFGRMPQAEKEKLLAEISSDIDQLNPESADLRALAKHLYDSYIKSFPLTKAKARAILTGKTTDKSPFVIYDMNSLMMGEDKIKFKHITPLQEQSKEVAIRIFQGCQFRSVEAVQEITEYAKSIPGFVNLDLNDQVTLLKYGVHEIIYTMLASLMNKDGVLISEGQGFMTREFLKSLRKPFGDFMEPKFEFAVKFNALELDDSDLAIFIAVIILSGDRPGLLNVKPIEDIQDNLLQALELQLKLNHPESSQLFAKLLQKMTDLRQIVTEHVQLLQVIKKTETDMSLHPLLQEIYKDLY
# Chain of Vitamin D3 receptor (Homo sapiens) (P11473 whole entry, looked up): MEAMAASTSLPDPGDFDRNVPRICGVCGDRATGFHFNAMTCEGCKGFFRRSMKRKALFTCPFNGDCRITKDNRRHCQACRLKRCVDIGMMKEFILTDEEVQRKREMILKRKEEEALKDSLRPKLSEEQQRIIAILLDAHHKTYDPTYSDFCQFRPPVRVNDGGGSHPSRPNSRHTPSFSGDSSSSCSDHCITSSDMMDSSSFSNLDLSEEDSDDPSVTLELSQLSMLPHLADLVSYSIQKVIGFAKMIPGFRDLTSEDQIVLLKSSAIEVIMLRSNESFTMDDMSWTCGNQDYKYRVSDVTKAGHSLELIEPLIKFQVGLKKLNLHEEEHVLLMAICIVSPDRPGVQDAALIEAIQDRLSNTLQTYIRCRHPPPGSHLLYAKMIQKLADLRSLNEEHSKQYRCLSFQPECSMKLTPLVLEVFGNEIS
Compound,Potency [1],Potency [2],outcome [3],outcome [4],caspase-3 activation [5] [%],Potency [6],outcome [7],outcome [8],outcome [9],outcome [10],Potency [11],Potency [12],Potency [13],Potency [14],Potency [15],Potency [16],outcome [17],outcome [18],Potency [19],Potency [20]
Clc1ccc(C(Cl)(Cl)Cl)cc1Cl,inactive,inactive,inactive,inactive,0.663,inactive,inactive,inactive,inactive,inactive,inactive,inactive,inactive,inactive,inactive,inactive,inactive,inactive,inactive,–
Cc1ccc(N)c(N)c1,inactive,inactive,inactive,inactive,–,–,inactive,inactive,–,inactive,25.1 µM (active),–,–,–,inactive,inactive,–,inactive,–,–
BrCC(Br)C1CCC(Br)C(Br)C1 (configuration not stated),–,inactive,inactive,inactive,3.33,inactive,inactive,inactive,inactive,inactive,inactive,inactive,inactive,inactive,inactive,inactive,inactive,–,inactive,inactive
ClCC(Cl)Cl,–,inactive,inactive,inactive,0.231,inactive,inactive,inactive,inactive,inactive,inactive,inactive,inactive,inactive,–,inactive,inactive,inactive,inactive,inactive
C=CCCC#N,–,inactive,inactive,inactive,-1.73,inactive,inactive,inactive,inactive,inactive,inactive,inactive,inactive,inactive,inactive,inactive,inactive,inactive,inactive,–
CC[N+](=O)[O-],inactive,inactive,inactive,inactive,1.63,inactive,inactive,inactive,inactive,inactive,inactive,inactive,inactive,inactive,inactive,inactive,inactive,inactive,inactive,inactive
CCSC(=O)N1CCCCCC1,–,inactive,inactive,inactive,–,inactive,inactive,–,inactive,inactive,–,inactive,inactive,–,inactive,inactive,inactive,inactive,inactive,–
Cc1cc(-c2ccc(N)c(C)c2)ccc1N,inactive,inactive,inactive,inactive,1,–,–,inactive,inactive,inactive,–,inactive,inactive,–,inactive,inactive,inactive,inactive,inactive,inactive
Nc1ccccc1-c1ccccc1,inactive,inactive,inactive,inactive,2.93,inactive,inactive,inactive,inactive,inactive,inactive,–,inactive,–,inactive,inactive,inactive,inactive,–,–
CC(C)(C)C(O)(CCc1ccc(Cl)cc1)Cn1cncn1 (configuration not stated),inactive,inactive,inactive,inactive,–,–,inactive,inactive,inactive,inactive,inactive,inactive,–,–,inactive,inactive,inactive,inactive,inactive,inactive
C=CC=O,inactive,inactive,–,inactive,13.2,inactive,inactive,inactive,inactive,–,inactive,–,–,inactive,–,inactive,inactive,inactive,–,inactive
CN(C)N=O,inactive,inactive,–,–,0.809,inactive,inactive,inactive,inactive,–,inactive,inactive,inactive,inactive,inactive,inactive,inactive,inactive,inactive,inactive
C=CCO,inactive,inactive,inactive,inactive,2.82,–,inactive,inactive,inactive,inactive,inactive,inactive,inactive,–,inactive,inactive,–,–,inactive,inactive
Clc1ccc(Cl)c(Cl)c1,inactive,–,inactive,inactive,-0.724,–,inactive,inactive,inactive,inactive,–,inactive,–,inactive,–,inactive,inactive,inactive,inactive,–
ClC(Cl)Br,–,inactive,inactive,inactive,0.703,inactive,inactive,inactive,inactive,inactive,–,inactive,inactive,inactive,inactive,–,inactive,inactive,inactive,inactive
ClCCBr,inactive,–,inactive,inactive,0.239,–,–,inactive,inactive,inactive,inactive,inactive,–,inactive,inactive,–,inactive,–,inactive,inactive
COc1cc(-c2ccc(N)c(OC)c2)ccc1N,–,inactive,inactive,inactive,-0.124,inactive,inactive,inactive,inactive,inactive,inactive,inactive,inactive,–,inactive,–,inactive,inactive,–,inactive
O=[N+]([O-])c1cc(Cl)c(Cl)cc1Cl,inactive,inactive,inactive,–,2.39,inactive,inactive,inactive,inactive,inactive,inactive,inactive,inactive,inactive,–,inactive,inactive,inactive,inactive,inactive
